Peg3 promoter: Peg3 promoter activity inhibition | HeLa PEG-Prom luciferase reporter, luminescence, overnight | inhibition, % at 20 µM | hit rate 1.7% among 360,000 | AID 588405;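 active = inhibition of at least 50% at 20 µM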
CF NFkB inh: inhibitors of cystic fibrosis induced NF-kB; KKLEB NF-kB-GFP reporter, PAF-induced, GFP fluorescence overnight; inhibition, % at 5 µM; hit rate 0.86% among 360,000; AID 588850;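 active = at least 50% inhibition at 5 µM, scaled per plate between neutral and stimulator controls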;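 also: PAF is a Pseudomonas aeruginosa culture filtrate used as stimulus; plate controls were PAF-stimulated DMSO wells for no effect and unstimulated DMSO wells for full effect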
LGR2 inh: Drosophila LGR2 receptor signaling inhibition | HEK293 LGR2, CRE-luciferase, bursicon-stimulated, 4 h | inhibition, % at 9.99 µM | hit rate 0.35% among 380,000;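 active = drop in luminescence signal, shown as inhibition above about 50% in the replicate tests, limit read from the data, passing the limit was not always enough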;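 also: agonist challenge used bursicon conditioned medium at about half maximal strength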
HSP90 refold inh: blocks HSP90-mediated luciferase refolding in reticulocyte lysate; Rabbit reticulocyte lysate, luciferase refolding luminescence, 3 h; inhibition, % at 5.6 µM; hit rate 0.91% among 290,000;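 active = inhibition above the screen-wide mean plus 3 SD, computed separately per campaign, cut at about 16% in these data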;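 also: 0% = DMSO wells and 100% = 60 µM geldanamycin wells; inhibitors lower the luminescence because luciferase stays unfolded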
Mdm2-MdmX inh: disrupts the human Mdm2-MdmX interaction; inhibition, % at 8 µM; O15151+Q00987; SaOS-2 split-luciferase Mdm2/MdmX complementation, luminescence; hit rate 3% among 330,000;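 active = inhibition of at least 50% at 8 µM in the primary screen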
Target sequence (O15151 whole entry, looked up): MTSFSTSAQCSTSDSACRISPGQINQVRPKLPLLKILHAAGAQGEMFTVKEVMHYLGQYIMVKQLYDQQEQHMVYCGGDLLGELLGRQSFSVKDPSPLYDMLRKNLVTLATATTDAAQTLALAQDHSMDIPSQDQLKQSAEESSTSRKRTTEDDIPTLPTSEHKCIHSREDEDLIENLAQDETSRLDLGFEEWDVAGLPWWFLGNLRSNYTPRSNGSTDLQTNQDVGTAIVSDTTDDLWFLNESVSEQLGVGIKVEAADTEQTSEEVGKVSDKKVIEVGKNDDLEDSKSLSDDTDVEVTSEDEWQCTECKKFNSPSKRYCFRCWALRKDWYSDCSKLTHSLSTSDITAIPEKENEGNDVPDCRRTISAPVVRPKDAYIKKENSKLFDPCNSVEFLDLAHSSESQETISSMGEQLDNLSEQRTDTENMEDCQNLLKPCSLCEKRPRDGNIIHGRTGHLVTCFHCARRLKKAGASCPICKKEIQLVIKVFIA
Target sequence (Q00987 whole entry, looked up): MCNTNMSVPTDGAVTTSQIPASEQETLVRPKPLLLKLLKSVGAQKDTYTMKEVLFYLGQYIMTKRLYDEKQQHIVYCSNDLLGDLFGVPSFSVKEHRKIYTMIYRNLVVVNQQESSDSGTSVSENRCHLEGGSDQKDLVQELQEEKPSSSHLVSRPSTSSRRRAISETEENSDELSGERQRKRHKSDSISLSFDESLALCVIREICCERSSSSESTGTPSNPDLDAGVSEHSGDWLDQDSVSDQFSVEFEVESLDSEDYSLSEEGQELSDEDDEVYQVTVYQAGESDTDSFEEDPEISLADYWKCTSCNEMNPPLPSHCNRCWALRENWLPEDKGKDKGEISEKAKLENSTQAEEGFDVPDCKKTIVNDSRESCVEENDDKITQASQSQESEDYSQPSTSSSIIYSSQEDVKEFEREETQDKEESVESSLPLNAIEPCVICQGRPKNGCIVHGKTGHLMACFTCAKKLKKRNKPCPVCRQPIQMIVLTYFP
KKLEB cytotox: counter-screen for CF NF-kB inhibitors: cytotoxicity | hit rate 0.36% among 360,000 | activity change (cytotoxicity), % at 5 µM | KKLEB CF airway cells viability, ATPlite luminescence, overnight; stronger effect = lower value; cells stimulated with P. aeruginosa culture filtrate | AID 602141;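 active = corrected activity change at or below -50% at 5 µM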
Mdm2-MdmX conf: confirmation of human Mdm2/MdmX interaction inhibitors; shares compounds with Mdm2-MdmX inh; Mdm2-MdmX binding, luminescent assay; inhibition, % at 8 µM; hit rate 55% among 10,000; AID 489028; in the data active = inhibition above about 40%
FLuc counter: full-length luciferase inhibition in Mdm2/MdmX counter-screen. shares compounds with Mdm2-MdmX inh. SaOS-2 full-length luciferase counterscreen, luminescence. inhibition, % at 8 µM. hit rate 77% among 6,200. AID 504607;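 active = mean inhibition at 8 µM reaching about 37%, which flags the compound as non-specific, limit read from the data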;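 also: p53-null SaOS-2 cells with luciferase driven by a doxycycline-inducible promoter; compound on cells about two nights before reading with doxycycline added after day one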
An asterisk follows results filed as active; ? = inconclusive; nt = no result shown. An excerpt weighted towards active compounds, which were near 3.6% of everything screened.

SMILES | Peg3 promoter | CF NFkB inh | LGR2 inh | HSP90 refold inh | Mdm2-MdmX inh | KKLEB cytotox | Mdm2-MdmX conf | others
Cc1ccc(NC2=C/C(=N\S(=O)(=O)c3cccs3)c3ccccc3C2=O)c(C)c1 | 110.9* | 96.0* | nt | 26.4* | 84.5* | -101.5* | 100.0* | FLuc counter=51.9*
COc1ccc(S(=O)(=O)Nc2ccc3c(c2)CC(=O)N([C@@H](C)CO)C[C@H](C)[C@@H](CN(C)C(=O)Nc2ccc4c(c2)OCO4)O3)cc1 | nt | nt | -4.4 | nt | nt | nt | nt
CC(C)NC(=O)Nc1ccc2c(c1)CC(=O)N([C@H](C)CO)C[C@@H](C)[C@H](CN(C)Cc1ccccc1)O2 | nt | nt | -4.2 | nt | nt | nt | nt
CCCCNc1c(-c2ccc(SC(C)CC)cc2)nc2cnccn12 (stereo not drawn) | 48.0 | 13.3 | nt | nt | 52.2* | 6.7 | 10.6
CC(=O)OC(C)(C)/C=C/C(=O)[C@](C)(O)C1[C@H](O)C[C@@]2(C)C3CC=C4C(C=C(O[C@@H]5O[C@H](CO)[C@@H](O)[C@H](O)[C@H]5O)C(=O)C4(C)C)[C@]3(C)C(=O)C[C@]12C (stereo partly drawn) | 57.5* | 73.5* | ? | nt | 96.1* | -68.0* | -8.5
C=CCNc1nc(N)c([N+](=O)[O-])c(Nc2ccccc2OC)n1 | 34.4 | 41.3 | -14.7 | -1.4 | 59.3* | -7.1 | 18.4
O=C1N/C(=C\c2ccc(N3CCOCC3)c(F)c2)C(=O)N1Cc1ccccc1 | 22.9 | 1.1 | nt | 1.6 | 72.5* | -11.4 | 40.2* | FLuc counter=73.6*
COc1ccc(Nc2nc(C)cc(-c3cc(-c4ccccc4)on3)n2)cc1 | 3.2 | 0.3 | 21.4 | nt | 67.7* | -20.3 | 50.0* | FLuc counter=82.6*
N#C/C(=N\Nc1ccc(Cl)cc1)C(=O)c1ccccc1 | -22.3 | 29.2 | nt | 0.2 | 83.8* | -35.0 | 55.5* | FLuc counter=43.8*
CSc1nc(Sc2ccccc2Cl)c2ccccc2n1 | 14.5 | 16.0 | nt | 3.4 | 52.5* | -8.6 | 46.4* | FLuc counter=55.2*
C[C@@H]1CN([C@H](C)CO)C(=O)c2cc(NC(=O)Nc3ccc(F)cc3)ccc2O[C@H]1CN(C)Cc1ccccc1 | nt | nt | -13.0 | nt | nt | nt | nt
O=C(CCN1C(=O)/C(=C/c2ccccc2F)SC1=S)N[C@@H](CO)Cc1ccccc1 | 68.2* | 16.1 | -0.4 | -2.8 | 80.0* | -0.8 | 36.5 | FLuc counter=54.0*
O=C(c1ccncc1)N1C[C@H]2[C@@H](c3ccccc31)[C@@H](CO)N2Cc1ccc(F)cc1 | nt | nt | -1.1 | nt | nt | nt | nt
COc1ccccc1-c1cn(CC[C@@H]2CC[C@@H](NC(=O)C3CC3)[C@H](CO)O2)nn1 | nt | nt | 15.1 | nt | nt | nt | nt
O=C(O)/C=C/C(=O)c1ccc2c(c1)CCc1ccccc1-2 | 99.7* | 64.1* | 26.1 | nt | 66.9* | 3.3 | 25.8
COc1ccc(-c2csc3nc(-c4cccnc4)nc(Cl)c23)cc1OC | 8.6 | -2.1 | -5.5 | -1.5 | 81.1* | -8.7 | 30.8
COc1ccc(-c2coc3c(C(=O)NCCN(C)C)cccc23)c(C)c1 | 27.8 | -5.2 | 0.2 | nt | nt | 2.6 | nt
Cc1cc(C)cc(OCC(=O)Nc2cccc(-c3nnc(-c4ccco4)o3)c2)c1 | 58.2* | -43.6 | 34.3 | 4.8 | 83.0* | -9.8 | 40.4* | FLuc counter=98.9*
COc1ccccc1NC(=O)CCc1nc(-c2ccccc2F)no1 | -51.5 | -0.6 | -14.6 | -4.7 | -2.7 | 3.9 | nt
Cc1ccc(/C=C2\SC(=S)N(CCC(=O)N3CCOCC3)C2=O)cc1 | -17.2 | -2.0 | 5.7 | 2.9 | 56.8* | 17.2 | 29.9
CC(C)CN(C(=O)COC(=O)C12CC3CC(CC(O)(C3)C1)C2)c1c(N)n(Cc2ccccc2)c(=O)[nH]c1=O | 2.3 | 7.1 | 1.8 | nt | nt | 7.8 | nt
CCc1ccc(-c2nc(CN3CCC(C(=O)NCc4ccccc4OC)CC3)c(C)o2)cc1 | -142.7 | 7.2 | nt | 5.0 | 57.0* | 6.2 | 24.9
Cc1ccc(-c2nnc(CSc3nnc(COc4cccc5ccccc45)n3-c3ccccc3)o2)cc1 | 34.0 | 8.1 | nt | 5.3 | 63.4* | 4.1 | 32.0
COc1cccc(-c2ccc([C@@H]3[C@@H](CO)N(C(=O)C4CC4)C34CN(C(C)=O)C4)cc2)c1 | nt | nt | -7.6 | nt | nt | nt | nt
O=C(COC(=O)c1ccc(O)cc1)c1ccc2c(c1)OCCO2 | -278.5 | 4.6 | 10.6 | nt | -23.8 | 6.9 | nt
SMILES | Peg3 promoter | CF NFkB inh | LGR2 inh | HSP90 refold inh | Mdm2-MdmX inh | KKLEB cytotox | Mdm2-MdmX conf | others
O=C(c1ccccc1Cl)N1N=C(c2ccc(Br)cc2)CC1c1nc2ccccc2[nH]1 (stereo not drawn) | -19.7 | 12.7 | nt | -4.6 | 71.0* | 2.9 | 50.2* | FLuc counter=89.8*
Cc1nc(N2CCCCC2)sc1C(=O)c1ccc(Cl)c([N+](=O)[O-])c1 | nt | nt | nt | -0.6 | 68.8* | nt | 24.2
Cc1cccc(NC(=O)c2nc[nH]c2C(=O)NCCCCCNC(=O)OC(C)(C)C)c1 | 28.5 | -19.1 | 27.7 | nt | 31.5 | 3.1 | nt
COc1ccc(NC(=O)Nc2cccc3c2O[C@H](CN(C)C(=O)Nc2ccccc2)[C@H](C)CN([C@H](C)CO)C3=O)cc1 | nt | nt | -13.5 | nt | nt | nt | nt
CCC(C)C(=O)Nc1nc(C)c(-c2csc(Nc3ccccc3OC)n2)s1 (stereo not drawn) | -3.9 | 10.8 | -9.9 | 3.3 | 35.8 | 4.9 | nt
CN1C2CCC1/C(=C\c1ccc(F)cc1)C(=O)/C2=C/c1ccc(F)cc1 | 18.4 | -37.0 | 9.8 | 2.1 | 89.5* | 0.3 | 53.4* | FLuc counter=19.3
O=C(C[C@H]1C=C[C@H](NS(=O)(=O)c2ccccc2)[C@@H](CO)O1)NCc1ccncn1 | nt | nt | -3.3 | nt | nt | nt | nt
COc1ccc(S(=O)(=O)N(C)C[C@H]2OCCCC[C@H](C)Oc3ccc(NS(=O)(=O)c4cn(C)cn4)cc3C(=O)N([C@@H](C)CO)C[C@H]2C)cc1 | nt | nt | -2.9 | nt | nt | nt | nt
Cc1nc(SCC(=O)NCC2CCCO2)c2cc(-c3ccccc3)sc2n1 (stereo not drawn) | -133.0 | -6.6 | -20.5 | nt | 71.3* | -3.2 | 15.1
CN(C)CC(=O)Nc1ccc2c(c1)[C@@H]1C[C@@H](CC(=O)NCc3cc(F)ccc3F)O[C@@H](CO)[C@@H]1O2 | nt | nt | -2.0 | nt | nt | nt | nt
O=C(NC(=S)Nc1cccc(NC(=S)NC(=O)c2ccccc2)c1)c1ccccc1 | -165.8 | 11.8 | -48.0 | nt | nt | 1.5 | nt
CCn1c(=O)c(C(C)=O)c(O)c2ccccc21 | -3.9 | 9.7 | -5.5 | -0.1 | -9.6 | -10.7 | nt
COc1ccc(S(=O)(=O)Nc2ccc3c(c2)OC[C@H](C)NC[C@@H](C)[C@H](OC)CN(C)C3=O)cc1 | nt | nt | 42.6 | nt | nt | nt | nt
Cc1ccccc1N1C(=O)C2C3C=CC(C2C1=O)N(C)C3=O (stereo not drawn) | 10.4 | -5.5 | nt | -0.9 | 16.4 | -2.9 | nt
CC(Nc1nc(-c2ccc(Cl)cc2)cs1)c1nc2cc(Cl)c(N3CCCCC3)cc2n1CCOCCO (stereo not drawn) | 47.4 | -1.0 | ? | nt | 51.1* | -9.4 | 1.6
Cc1onc(-c2ccccc2Cl)c1-c1nc(-c2ccccn2)no1 | 14.1 | 20.1 | nt | 1.4 | 19.4 | -3.8 | nt
CCN(CC)CCN(C(=O)/C=C/c1cccs1)c1nc2ccc(C)cc2s1 | 13.6 | 30.7 | 8.6 | -2.0 | 65.1* | -16.2 | 19.9
O=C(c1ccccc1)N1CC(=O)N2[C@H](CO)[C@H](c3ccc(C4=CCCC4)cc3)[C@@H]2C1 | nt | nt | -0.3 | nt | nt | nt | nt
CC(C)(C)c1ccc(C(=O)NNC(=S)NC(=O)c2cccnc2)cc1 | -125.4 | 6.8 | -6.5 | -0.2 | 33.7 | -0.8 | nt
Cc1noc(C)c1NC(=O)NCC[C@H]1CC[C@H](NC(=O)Nc2cccc(F)c2)[C@H](CO)O1 | nt | nt | -2.1 | nt | nt | nt | nt

Assay outcomes from PubChem.
